This is an account of results in ChEMBL document CHEMBL3988442, “University of Dundee, Small-Polar-MMV Screening Library” (2021).

For test [1], the target named is T1, Aspartate--tRNA(Asp/Asn) ligase (Mycobacterium tuberculosis (strain ATCC 25618 / H37Rv)) (UniProt P9WFW3). Also: in the data most compounds retested in dose-response had high values.
T1 sequence (whole entry): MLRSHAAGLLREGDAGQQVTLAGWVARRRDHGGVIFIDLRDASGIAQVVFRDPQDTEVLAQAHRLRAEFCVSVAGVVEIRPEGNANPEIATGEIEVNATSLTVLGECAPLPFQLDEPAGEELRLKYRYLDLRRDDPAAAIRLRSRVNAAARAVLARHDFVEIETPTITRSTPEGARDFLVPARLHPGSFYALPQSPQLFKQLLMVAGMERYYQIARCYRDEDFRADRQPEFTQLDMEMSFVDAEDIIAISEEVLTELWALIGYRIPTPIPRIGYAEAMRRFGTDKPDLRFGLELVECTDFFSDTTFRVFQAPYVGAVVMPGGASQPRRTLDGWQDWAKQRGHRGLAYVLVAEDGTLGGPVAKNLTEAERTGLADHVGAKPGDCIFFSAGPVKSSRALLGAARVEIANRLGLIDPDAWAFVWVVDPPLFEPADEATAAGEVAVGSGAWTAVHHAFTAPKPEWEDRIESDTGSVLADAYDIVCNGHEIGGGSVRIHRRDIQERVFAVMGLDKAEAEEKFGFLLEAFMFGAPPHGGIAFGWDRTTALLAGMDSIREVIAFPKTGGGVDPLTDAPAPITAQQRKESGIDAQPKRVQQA
The test can be described thus: Assay for Asp RNA synthetase-1 from Mycobacterium tuberculosis. Also on record: scale not given: direction of the effect not stated beside the values. It is filed as functional. As to conditions: 30 µM.

The target in test [2] is Shiga toxin 2 (Escherichia coli O157:H7) (UniProt P09385+P09386). The test can be described thus: E. coli 0.157:H7 Shiga Toxin SOP - stx2 screening assay. Details: scale not given: direction of the effect not stated beside the values. As to conditions: 30 µM. It is filed as functional.

Molecules are shown by their SMILES.

As to `c1coc(CN2C[C@H](OCC3CCOCC3)[C@H]3COC[C@H]32)c1`, the Percent Effect was found to be 1.73% in test [1] and 12.6% in test [2].

With `Cc1ccc(S(=O)(=O)Nc2ccc(-n3cccc3C(=O)O)c(C)c2)s1`, the Percent Effect in test [1] was 4.34%; in test [2] it was 18.8%.

For the molecule `Cc1cnc(CN(C)C2CCN(Cc3nc4ccccc4n3C)C2)o1` (stereo not given), the Percent Effect in test [1] was -5.16%; in test [2], -27.3%.

With `CN(Cc1nccn1CC(F)(F)F)C(=O)c1cccc(C#N)c1`, the Percent Effect is 1.68% in test [1] and -1.08% in test [2].

On to `Cc1nc(C)n(CC2CCCCN2CCCS(=O)(=O)N(C)C)n1` (stereo not given), for which the Percent Effect is 1.48% in test [1] and -34.2% in test [2].

With `Cc1ccc(S(=O)(=O)N2CCOc3ccccc32)cc1C(N)=O`, the Percent Effect was 0.611% in test [1] and -48.3% in test [2].

`CC(=O)N1CCCC1C(=O)NCCOc1cc(C)cc(C)c1` (stereo not given): the results for the Percent Effect in test [1] and in test [2] were -2.19% and 9.04%, respectively.

In the case of `Cc1cccnc1NC(=O)CSc1ccc2c(c1)OCCO2`, the Percent Effect in test [1] is 0.668%; in test [2] it was -4.11%.

For `COc1ccccc1OCC(=O)NS(=O)(=O)c1ccccc1F`, the Percent Effect in test [1] was 0.814%; in test [2], -7.18%.

Regarding `COC(=O)c1ccc(N2CCN(CCC(=O)NC(N)=O)C(C)C2)cc1` (stereo not given), the Percent Effect stood at 3.04% in test [1] and 25.6% in test [2].

For `COc1cc(C(=O)NS(=O)(=O)c2cccc(C#N)c2)cc(Cl)c1OC`, the Percent Effect worked out at 0.845% in test [1] and 3.59% in test [2].

As to `Cc1nn(C)c(N(C)C)c1CNCc1ccccc1CN(C)C`, the results for the Percent Effect in test [1] and in test [2] were -4.76% and -24.6%, respectively.

As for `CCOC(=O)NC(CNC(=O)c1ncccn1)CC(C)C` (stereo not given), the results for the Percent Effect in test [1] and in test [2] were 6.25% and 4.71%, respectively.

As for `CCN(CC1CCOC1)C(=O)Nc1ccc(OC)nc1` (stereo not given), the Percent Effect in test [1] was 4.72%; in test [2] it was -156%.

As to `Cc1cnn(CC2CCCN2Cc2nc3ccccc3n2C)c1` (stereo not given), the Percent Effect in test [1] is 3.43%; in test [2] it was -9.07%.

Consider `NS(=O)(=O)Cc1ccc(CNC(=O)NCC2CCOC2)cc1` (stereo not given), for which the Percent Effect in test [1] was -4.55%; in test [2], 26.9%.

On to `Cc1nc(CN(C)C2CCN(Cc3nc4ccccc4s3)C2)no1` (stereo not given), for which the Percent Effect in test [1] is -0.253%; in test [2], 0.376%.

Regarding `CO[C@@H]1CC[C@@H](N(C)C(=O)COc2ccc(F)cc2)[C@H]1O`, the Percent Effect in test [1] was determined as 3.81%; in test [2], 28.3%.

Regarding `CCCNC(=O)Nc1cc2c(cc1SC)OCCO2`, the figures for the Percent Effect in test [1] and in test [2] were -0.324% and -0.581%, respectively.

Turning to `c1cnnc(N2CCCC2CNCc2nc3ccccc3o2)c1` (stereo not given), the Percent Effect in test [1] is 7.18%; in test [2], -25.7%.

Turning to `CCc1ccc(CN2CCC3(CC2)CNC(=O)CO3)o1`, the Percent Effect is -0.662% in test [1] and -2.48% in test [2].

Regarding `Cc1nn(C)c(C)c1CNC1CCOc2ccccc21` (stereo not given), the Percent Effect is -0.466% in test [1] and 8.07% in test [2].

Consider `Cc1nc(CN2CCCC(NCc3ccsc3)C2)no1` (stereo not given), for which the Percent Effect in test [1] was 3.1%; in test [2], -14.2%.

Turning to `CC(C)(C)c1cnc(CN2CCC(c3ccnn3CCO)CC2)o1`, the Percent Effect in test [1] is -2.6%; in test [2], -1.72%.

As to `COc1ccc(S(=O)(=O)NCc2cccnc2N(C)C)cc1F`, the Percent Effect was -1.03% in test [1] and -9.13% in test [2].

For the molecule `Cc1nnc(NCc2ccccc2Cl)c(C#N)c1C`, the Percent Effect in test [1] stood at 16.3%; in test [2], 10.3%.

Regarding `Cc1cc(C)n(CC2CCCN2C(=O)c2ccc3c(c2)OCO3)n1` (stereo not given), the Percent Effect is -1.99% in test [1] and -23.4% in test [2].

As for `Cc1ncc2c(n1)CCCC2NC(=O)c1ccncc1` (stereo not given), the Percent Effect in test [1] was 2.71%; in test [2], -63.8%.

In the case of `CC(C)C(=O)NCC(=O)N(C)C1CCCN(CCc2ccccc2)C1` (stereo not given), the Percent Effect in test [1] is -0.948%; in test [2], -14.4%.

Turning to `Cc1nc(C)n(CC2CCCN2CCc2cccs2)n1` (stereo not given), the Percent Effect was -0.678% in test [1] and -28.6% in test [2].

For `CC(=O)N1CCN(S(=O)(=O)c2ccc(C)c(F)c2)CC1`, the Percent Effect in test [1] was -1.95%; in test [2], -12.2%.

`O=C(O)C1(Cc2cc(-c3cccc(F)c3)no2)CCOCC1`: the Percent Effect in test [1] was -1.59%; in test [2], 9.34%.

As to `Cn1c(Cn2cccn2)nnc1C1CCCN(c2ccncc2)C1` (stereo not given), the Percent Effect in test [1] is 1.37%; in test [2], -3.13%.

On to `CC(NCC1=Cc2cc(Cl)ccc2OC1)c1nnc2n1CCCC2` (stereo not given), for which the Percent Effect in test [1] is 1.06%; in test [2] it was -9.58%.

As for `O=C(CSc1ncccn1)N1C[C@H]2CC[C@@H]1CN(Cc1ccncc1)C2`, the values for the Percent Effect in test [1] and in test [2] were 3.45% and -26.2%, respectively.

On to `O=C(CCCc1nc2ccccc2[nH]1)N1CCCC(n2cccn2)C1` (stereo not given), for which the Percent Effect in test [1] is 0.834%; in test [2], 3.01%.

In the case of `COc1cccc2c1OCC(CNC(=O)CSc1nc(N)n[nH]1)C2` (stereo not given), the Percent Effect in test [1] was 2.1%; in test [2] it was 6.55%.

As to `CCS(=O)(=O)N1CCC[C@]2(C(=O)N(C)C)CN(c3ccccn3)C[C@@H]2C1`, the results for the Percent Effect in test [1] and in test [2] were 0.903% and -10.3%, respectively.

Take `O=C(NCCCN1CCCC1)c1n[nH]c(=O)c2ccccc12`: the Percent Effect was -3.43% in test [1] and -6.83% in test [2].

As for `CN(CC1CC1)c1ccc2ccc(C(=O)NCCN3CCOCC3)cn12`, the Percent Effect is -0.228% in test [1] and -88.6% in test [2].

Consider `Cc1nnc(N2CCC(CN(C)C(C)C)CC2)c(C#N)c1C`, for which the Percent Effect in test [1] is -0.173%; in test [2], -25%.

In the case of `Cn1cc(CN2CCC3(CC(=O)N(c4ccc5c(c4)OCO5)C3)C2)cn1` (stereo not given), the Percent Effect in test [1] is 2.85%; in test [2] it was -15.8%.

With `O=C(c1ccncc1)N1CCC(O)(Cn2ccc3ccncc32)CC1`, the values for the Percent Effect in test [1] and in test [2] were -0.194% and -14.9%, respectively.

As for `CC(NC(=O)c1ccc2c(c1)OCC(=O)N2)c1ccccc1F` (stereo not given), the results for the Percent Effect in test [1] and in test [2] were 7.05% and 24%, respectively.

With `N#Cc1ccc(C(=O)N2CC[C@H]3[C@@H]2CCC(=O)N3c2ccccc2)cc1`, the results for the Percent Effect in test [1] and in test [2] were 0.485% and -9.64%, respectively.

With `O=C(NCC1CC1)[C@H]1C[C@H]2OCC[C@H]2N(Cc2ccoc2)C1`, the Percent Effect in test [1] is 2.61%; in test [2], -11.8%.

For the molecule `CC(=O)N1CC[C@H]2OCC[C@@H](C(=O)N3CCCCO3)[C@@H]2C1`, the Percent Effect in test [1] was 0.958%; in test [2], -16.9%.

In the case of `Cc1occc1C(=O)N1CC[C@@H](N2CCOCC2)[C@@H]1Cc1ccccc1`, the Percent Effect stood at 7.49% in test [1] and 6.03% in test [2].

With `CC(C)CC(=O)N1CCN(C(=O)N(C)C)CC2(CC(=O)N(C)C2)C1` (stereo not given), the values for the Percent Effect in test [1] and in test [2] were 1.73% and 1.92%, respectively.

As to `Cc1cnn(C2CN(CC(=O)NCCc3ccccc3)C2)c1`, the values for the Percent Effect in test [1] and in test [2] were -1.74% and 32.1%, respectively.
